The text below walks through data of PubChem BioAssay.

Active and inactive are the calls of the source.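 The calls were made as follows, unless noted: active = inhibition at or above 50% at 10 µM; inactive = inhibition below 50%.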 Where a SMILES comes first, the peptide text is derived from it. [ ]: non-standard residue; d: D form. The star is where a group is joined. ξ: configuration not given here. Cbz = O=C(OCc1ccccc1)*; ξK = NCCCCC(N)C(=O)O

A short description of test [1]: inhibitors of TNFa-induced NFkB p65 translocation, primary screen, imaging, HUVEC, MLSMR starter and 10KST1 sets (AID 438;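 active = inhibition above 20% together with a positive visual image hit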;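 also: compound added about 3h40 before a 20 min TNFalpha stimulation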;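 as to inhibition: signal is the nuclear over cytoplasmic p65 intensity ratio per well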). Particulars: HUVEC TNFa-induced p65 nuclear translocation; cell count: measured here: nuclei count (cytotoxicity indicator), at 2.08 µM; inhibition: at 2 µM, stronger effect = higher value, 0% TNFa-plus-vehicle, 100% no-TNFa wells.
A short description of test [2]: inhibitors of mutant huntingtin aggregation, primary screen, imaging, exon1htt(103Q)mCFP cells, high-content imaging (AID 483;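 active = visual image review flags a hit and inhibition of aggregation exceeds 20%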;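 also: compound exposure lasted 3 days before fixation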;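 as to nuclei count: percent of the per-plate median nuclei count of sample wells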). Particulars: exon1htt(103Q)mCFP cell line, aggregate imaging, at 2 µM; inhibition of aggregation: stronger effect = higher value; nuclei count: measured here: cell count, toxicity.
Test [3] is described as follows: inhibitors of E-selectin induction by TNFa, primary screen, imaging, HUVEC, immunofluorescence, MLSMR starter and 10KST1 sets (AID 487;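 active = visually confirmed hit in the image check and inhibition above 20%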;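 as to inhibition: signal is fraction of cell area covered by stained E-selectin grains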;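 as to nuclei count: 100% = median nuclei count of all wells on the same plate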). Particulars: HUVEC TNFalpha-induced E-selectin immunofluorescence imaging, at 2 µM; inhibition: stronger effect = higher value; nuclei count: measured here: cell number, toxicity.
Test [4] concerns the target Voltage-gated potassium channel subunit beta-2 (Rattus norvegicus) (UniProt P62483). In words: KvBeta enzyme negative modulators, primary screen, biochemical, NADPH fluorescence (AID 622;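 active = fluorescence slope higher than the sample average by over 3 SD, cut at about -0.22 in these data, passing the limit was not always enough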;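 also: slope of raw intensity against log time taken from 70 to 1610 s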). Conditions: recombinant KvBeta, 4-cyanobenzaldehyde reduction, at 10 µM, stronger effect = higher value.
For test [5] the target is unchanged. Put plainly: KvBeta positive modulators, primary screen, biochemical, NADPH fluorescence (AID 623;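 active = NADPH fluorescence slope more negative than the mean of all samples by about 3 SD, 99.7% confidence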;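 also: fluorescence intensity change per second fitted from 20 to 320 s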). Particulars: Recombinant KvBeta, NADPH fluorescence decrease slope, 10 min; at 10 µM; stronger effect = lower value.
Test [6] addresses Alpha-2C adrenergic receptor (Homo sapiens) (UniProt P18825). Put plainly: modulators of alpha2C/GIRK thallium flux, primary screen, cell-based, HEK293 alpha2C/GIRK1/2 (AID 624;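 active = fluorescence slope after compound addition differing from the mean of all screened samples at 99.7% confidence, in either direction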;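 also: slope of fluorescence ratio to pre-addition baseline per second over 15 to 24 s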). Particulars: thallium flux BTC fluorescence, at 10 µM, actives lie on both sides.
A short description of test [7]: inhibitors of Sendai virus-induced IRF3 signaling, primary screen, TLR/RLR signaling modifier project, cell-based, Sendai virus stimulus, luciferase, 10K MLSCN set (AID 602276).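 Also: firefly luciferase from ISG56 promoter only with Renilla not read in this screen; 0% = Sendai virus plus DMSO and 100% = medium plus DMSO without virus.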 Particulars: HEK293 RL24 IRF3 luciferase reporter, at 10 µM, stronger effect = higher value. (In a reporter assay the amount or activity of a reporter protein is the signal.)
A short description of test [8]: inhibitors of poly I:C-induced TLR3 signaling, primary screen, cell-based, poly I:C stimulus, luciferase, 10K MLSCN set (AID 602277;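 active = inhibition of the reporter signal at or above 50%; inactive = inhibition below 50%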). Particulars: HEK293-TLR3 RL24 IRF3 luciferase reporter, at 10 µM, stronger effect = higher value.

Voltage-gated potassium channel subunit beta-2 (Rattus norvegicus), sequence (P62483 whole entry, looked up): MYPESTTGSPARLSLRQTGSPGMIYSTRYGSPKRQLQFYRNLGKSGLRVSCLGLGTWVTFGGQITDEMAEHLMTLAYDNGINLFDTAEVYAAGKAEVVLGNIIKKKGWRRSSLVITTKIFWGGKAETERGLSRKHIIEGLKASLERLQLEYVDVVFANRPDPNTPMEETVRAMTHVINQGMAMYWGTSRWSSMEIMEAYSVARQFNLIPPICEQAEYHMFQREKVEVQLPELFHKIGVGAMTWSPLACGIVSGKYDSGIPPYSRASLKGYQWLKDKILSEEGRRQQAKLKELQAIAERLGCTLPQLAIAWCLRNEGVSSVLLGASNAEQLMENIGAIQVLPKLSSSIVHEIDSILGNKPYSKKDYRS
Alpha-2C adrenergic receptor (Homo sapiens), sequence (P18825 whole entry, looked up): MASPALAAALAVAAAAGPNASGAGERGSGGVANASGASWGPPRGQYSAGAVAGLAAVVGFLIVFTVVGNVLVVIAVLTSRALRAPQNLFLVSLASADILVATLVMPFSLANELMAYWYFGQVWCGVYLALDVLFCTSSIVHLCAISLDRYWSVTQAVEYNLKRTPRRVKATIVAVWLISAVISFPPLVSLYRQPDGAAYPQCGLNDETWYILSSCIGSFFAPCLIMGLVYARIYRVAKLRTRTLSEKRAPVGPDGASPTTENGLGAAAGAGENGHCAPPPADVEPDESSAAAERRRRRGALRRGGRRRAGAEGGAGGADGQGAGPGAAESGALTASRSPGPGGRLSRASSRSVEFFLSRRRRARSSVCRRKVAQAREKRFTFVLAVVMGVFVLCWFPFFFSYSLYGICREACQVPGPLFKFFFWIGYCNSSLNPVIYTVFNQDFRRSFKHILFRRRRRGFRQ

In general, inhibition refers to the relative decrease from the control value, in per cent. Consider `COc1cccc(C2CC(c3c(Cl)cccc3Cl)n3nc(N)nc3N2)c1` (centres undefined), for which the cell count in test [1] turned out to be 568. Besides, the inhibition in test [1] is 13.8% (inactive); in test [3] it was 25.6% (inactive); in test [7], 22.2% (inactive); in test [8], 23.9% (inactive). Further, the inhibition of aggregation in test [2] was -23.3% (inactive). Moreover, the nuclei count stood at 75.1% in test [2] and 92.1% in test [3]. Moreover, in test [4], the fluorescence slope is -0.504 (inactive). Besides, the NADPH fluorescence slope in test [5] is -1.9e-05 (inactive). In addition, the slope in test [6] was 0.00695 (inactive).

Regarding `CCOC(=O)C1=C(C)OC(N)=C(C#N)C1c1ccoc1` (centres undefined), in test [1], the cell count is 558. Besides, the inhibition in test [1] is -4.8% (inactive); in test [3], 24.7% (inactive); in test [7], 9.81% (inactive); in test [8], 33% (inactive). The inhibition of aggregation in test [2] was -7.5% (inactive). The nuclei count in test [2] came out at 81.3%; in test [3], 78.9%. In addition, the fluorescence slope in test [4] is -0.428 (inactive). The NADPH fluorescence slope in test [5] is -6.9e-05 (inactive). The slope in test [6] is 0.00431 (inactive).

`COc1ccc(-c2nc(C(N)=O)c3[nH]c(=O)n(-c4cccc(Cl)c4)c3n2)cc1OC`: the cell count in test [1] was 743. Besides, the inhibition is -1% (inactive) in test [1], -63.8% (inactive) in test [3], 3.83% (inactive) in test [7] and 6.23% (inactive) in test [8]. In test [2], the inhibition of aggregation is 7.2% (inactive). For the same compound, the nuclei count in test [2] worked out at 100%; in test [3], 114%. Moreover, the fluorescence slope in test [4] is -0.521 (inactive). For the same compound, in test [5], the NADPH fluorescence slope was -3e-05 (inactive). Moreover, in test [6], the slope is 0.00698 (inactive).

`CCC(C(=O)N1CCc2cc(OC)c(OC)cc2C1)c1ccccc1` (centres undefined): the cell count in test [1] came out at 598. The inhibition in test [1] is 5% (inactive); in test [3] it was 11.7% (inactive); in test [7], 3.51% (inactive); in test [8], 6.78% (inactive). Also, the inhibition of aggregation in test [2] is -8.2% (inactive). Moreover, the results for the nuclei count in test [2] and in test [3] were 88.6% and 103%, respectively. In addition, the fluorescence slope in test [4] was -0.478 (inactive). In test [5], the NADPH fluorescence slope is 5.9e-06 (inactive). The slope in test [6] is 0.00474 (inactive).

Turning to `CCOC(=O)Nc1nnc(-c2ccccc2OC)s1`, the cell count in test [1] amounted to 613. In addition, the inhibition is -2.7% (inactive) in test [1], 10.1% (inactive) in test [3], -20.9% (inactive) in test [7] and -24.1% (inactive) in test [8]. Also, the inhibition of aggregation in test [2] is -8.8% (inactive). For the same compound, the nuclei count was found to be 108% in test [2] and 102% in test [3]. Moreover, the fluorescence slope in test [4] is -0.514 (inactive). Moreover, the NADPH fluorescence slope in test [5] was 1.1e-05 (inactive). Further, the slope in test [6] was 0.00542 (inactive).

Regarding `COC(=O)C(CCCCNC(=O)OCc1ccccc1)NC(=O)CN` (centres undefined) (H-Gly-[ξK](Cbz)-OMe), in test [1], the cell count turned out to be 529. Further, the inhibition was -6.5% (inactive) in test [1], -14% (inactive) in test [3], 4.8% (inactive) in test [7] and 6.56% (inactive) in test [8]. The inhibition of aggregation in test [2] is 11.4% (inactive). Moreover, the nuclei count is 104% in test [2] and 71.3% in test [3]. Further, the fluorescence slope in test [4] was -0.623 (inactive). The NADPH fluorescence slope in test [5] was -2.9e-05 (inactive). The slope in test [6] is 0.00756 (inactive).

`COc1cc(C(=O)Nc2ccc(-n3cnnn3)c(C)c2)cc(OC)c1OC`: the cell count in test [1] was 302. Further, the inhibition in test [1] was 5.8% (inactive); in test [3], -94.5% (inactive); in test [7], -0.467% (inactive); in test [8], 20.8% (inactive). In addition, the inhibition of aggregation in test [2] is 11.6% (inactive). In addition, the nuclei count is 90% in test [2] and 149% in test [3]. Besides, the fluorescence slope in test [4] was -0.617 (inactive). In addition, the NADPH fluorescence slope in test [5] is 3e-06 (inactive). In addition, in test [6], the slope was 0.00564 (inactive).

For `CC1CN(S(=O)(=O)c2ccc(Cl)c(C(F)(F)F)c2)CC(C)O1` (centres undefined), the cell count in test [1] came to 390. For the same compound, the inhibition was 6.1% (inactive) in test [1], 0.5% (inactive) in test [3], 7.15% (inactive) in test [7] and 0.275% (inactive) in test [8]. Besides, the inhibition of aggregation in test [2] was -1.4% (inactive). Moreover, the nuclei count in test [2] was 105%; in test [3] it was 110%. Moreover, in test [4], the fluorescence slope is -0.31 (inactive). For the same compound, the NADPH fluorescence slope in test [5] is -4e-05 (inactive). Moreover, in test [6], the slope was 0.0059 (inactive).

Turning to `Cc1cc(C(=O)NCCCc2ccccc2)no1`, in test [1], the cell count turned out to be 765. Besides, the inhibition in test [1] was -8.2% (inactive); in test [3], -58% (inactive); in test [7], -11.5% (inactive); in test [8], -13.4% (inactive). In addition, the inhibition of aggregation in test [2] is 0% (inactive). Besides, the nuclei count in test [2] came to 105%; in test [3], 120%. The fluorescence slope in test [4] was -0.358 (inactive). For the same compound, the NADPH fluorescence slope in test [5] is -1.1e-05 (inactive). Also, the slope in test [6] was 0.00425 (inactive).

Consider `O=c1cnnc(NCc2ccccc2)[nH]1`, for which, in test [1], the cell count was determined as 696. Further, the inhibition in test [1] is -11.2% (inactive); in test [3] it was -32.9% (inactive); in test [7] it was 1.13% (inactive); in test [8], 8.35% (inactive). Besides, in test [2], the inhibition of aggregation is 9.3% (inactive). Also, the nuclei count is 99.5% in test [2] and 105% in test [3]. The fluorescence slope in test [4] was -0.418 (inactive). Besides, in test [5], the NADPH fluorescence slope is -2.6e-05 (inactive). The slope in test [6] is 0.00324 (inactive).

As for `c1coc(CN2CN=C(Nc3nc4ccccc4s3)NC2)c1`, the cell count in test [1] turned out to be 604. The inhibition is -1.5% (inactive) in test [1], 13.3% (inactive) in test [3], -12.9% (inactive) in test [7] and -7.25% (inactive) in test [8]. In addition, the inhibition of aggregation in test [2] was -13.8% (inactive). In addition, the nuclei count stood at 106% in test [2] and 109% in test [3]. Moreover, the fluorescence slope in test [4] was -0.357 (inactive). Moreover, the NADPH fluorescence slope in test [5] was -2.5e-05 (inactive). The slope in test [6] was 0.00455 (inactive).

In the case of `CCC(Sc1ncccc1C(=O)O)C(=O)N1CCCC1` (centres undefined), the cell count in test [1] came to 597. The inhibition was 10% (inactive) in test [1], 5% (inactive) in test [3], 5.91% (inactive) in test [7] and 15.4% (inactive) in test [8]. Also, the inhibition of aggregation in test [2] is 32.9% (inactive). For the same compound, the nuclei count is 93.4% in test [2] and 116% in test [3]. In addition, in test [4], the fluorescence slope is -0.372 (inactive). In test [5], the NADPH fluorescence slope is -4.6e-05 (inactive). Also, in test [6], the slope was 0.00559 (inactive).

Turning to `COc1cc(C2c3c(oc4ccccc4c3=O)C(=O)N2c2ccc(C)cn2)ccc1O` (centres undefined), the cell count in test [1] came out at 464. Also, the inhibition in test [1] is 2.1% (inactive); in test [3], -49% (inactive); in test [7], -5.41% (inactive); in test [8], 7.4% (inactive). For the same compound, the inhibition of aggregation in test [2] is 8.8% (inactive). For the same compound, the nuclei count in test [2] stood at 107%; in test [3] it was 122%. For the same compound, the fluorescence slope in test [4] is -0.598 (inactive). In addition, in test [5], the NADPH fluorescence slope is -4.5e-05 (inactive). For the same compound, the slope in test [6] is 0.00645 (inactive).

On to `CCn1c(SCC(=O)N2CCOCC2)nc2c(c1=O)SC(C)C2` (centres undefined), for which, in test [1], the cell count is 298. Moreover, the inhibition is 9.4% (inactive) in test [1], 20% (inactive) in test [3], -5.39% (inactive) in test [7] and 4.93% (inactive) in test [8]. Moreover, the inhibition of aggregation in test [2] is 21.4% (inactive). The nuclei count in test [2] turned out to be 89.2%; in test [3], 93.4%. Further, the fluorescence slope in test [4] was -0.542 (inactive). The NADPH fluorescence slope in test [5] is -3.5e-06 (inactive). For the same compound, the slope in test [6] was 0.00531 (inactive).
